# In the library only some 2.2% were active in any assay of this set; here they are far more common.
# PfHsp90 yeast 2: reduces growth (ATP signal) of yeast expressing P. falciparum Hsp90; S. cerevisiae expressing PfHsp90, BacTiter-Glo ATP, 48 h; yeast lacking PDR1 and PDR3 efflux regulators; inhibition, % at 9.4 µM; 0.32% of 310,000 active; AID 504621;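 active = every replicate shows inhibition above about 80%, whatever the replicate mean, limit read from the data; inconclusive = mean inhibition reaches the set limit but some replicate falls short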;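 note: 0% = DMSO neutral controls and 100% = 20 µM radicicol positive controls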
# Calb FLC: affects C. albicans growth with fluconazole | AID 1979 | C. albicans CaCi-2 (fluconazole-resistant clinical isolate) + fluconazole, Alamar Blue growth, 48 h | growth inhibition, % (test concentration not listed) | 0.57% of 300,000 active;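 active = growth inhibition above about 58% in most replicates, limit read from the data, passing the limit was not always enough; inconclusive = exactly half the replicates above a set limit; inactive = most replicates below a set limit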;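 note: all wells also contain fluconazole at 8 µg/ml as a sub-toxic cotreatment; 0% = median of DMSO wells and 100% = median of geldanamycin control wells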
# CSC inhib: cancer stem cell inhibition; AID 2717; inhibition, % at 7.5 µM; 1.1% of 300,000 active; cancer stem cell-like cells viability, luminescence; in the data active = inhibition above about 75%; inconclusive = no clear call, values can overlap the other calls; tested in HMLE shEcad cells
# Shn3 inh set2: reduces Shn3 3'UTR luciferase signal in osteoblasts; Clone20 osteoblast Shn3 3'UTR firefly luciferase, 24 h; 0.52% of 360,000 active; inhibition, % at 12.5 µM; AID 588674;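 active = mean inhibition of at least 75% with every replicate also reaching 75%; inconclusive = mean inhibition at least 75% but some replicate below; inactive = mean inhibition below 75%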;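 note: 0% = median of neutral control wells and 100% = pilot-screen positive control compound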
# Beta cell apopt: beta cell apoptosis inhibition | INS-1E cytokine-induced death, ATP luminescence, 48 h; percent of positive-control rescue, neutral wells zero | protection from apoptosis, % (concentration not given with the values) | 0.8% of 300,000 active;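 active = Every replicate reaches about 75%, or at least half do and their mean reaches it too, limit read from the data; inconclusive = At least half of replicates reach the limit but their mean does not; inactive = Under half of replicates reach the limit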;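 note: 0% = cytokine-treated negative control wells and 100% = positive control rescue; higher means more ATP so stronger rescue from cytokine killing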
# * marks the source's active call; other numbers are inactive results; ? = inconclusive; / = no result shown.
SMILES,PfHsp90 yeast 2,Calb FLC,CSC inhib,Shn3 inh set2,Beta cell apopt
CCNc1nc(NC(C)C)nc(NC(C)(C)C)n1,-2,83*,0,11,37
COc1cccc(C2C(C(=O)c3cc4ccccc4o3)=C(O)C(=O)N2c2cc(C)on2)c1OC (stereo not given),2,78*,-9,11,4
O=C(Nc1ccccc1N1CCOCC1)c1ccc(N2CCCC2=O)cc1,6,/,/,10,0
CC(CCc1ccccc1)NC(=O)c1ccc(Br)cc1 (stereo not given),112*,-17,-1,-3,-2
Cc1cc(C)nc(NC(=O)Nc2ccc(F)cc2F)n1,-7,21,-8,-24,4
O=c1c2cc(NC(=S)NCCCN3CCC(Cc4ccccc4)CC3)ccc2nc2n1CCCCC2,/,14,101*,47,-3
Cc1ccc(-n2c(-c3ccccc3)cc(/C=N/NC(=O)CC#N)c2-c2ccccc2)cc1,/,-9,19,/,123*
CC1CCCCN1Cc1nc2c(c(=O)n(C)c(=O)n2C)n1Cc1c(F)cccc1Cl (stereo not given),27,/,77*,0,14
COc1cccc(CNS(=O)(=O)c2cc(Br)ccc2Br)c1,/,/,/,4,/
Nc1ccn([C@@H]2O[C@H](CNCC3=CCOc4ccc(O)cc43)[C@@H](O)[C@H]2O)c(=O)n1,/,/,/,-2,/
COc1ccc(F)cc1-c1cc(NC=O)c2ncc(-c3cccc(C(F)(F)F)c3)n2c1,/,/,/,-1,/
CC(OC(=O)Cn1[nH]c(=O)c2ccccc2c1=O)C(=O)c1ccccc1 (stereo not given),-2,-5,-9,6,-13
O=C(N/N=C/c1sc(N2CCOCC2)nc1-c1ccccc1)c1cccc(S(=O)(=O)N2CCOCC2)c1,-15,98*,24,84,113*
CCOc1ccc(NS(=O)(=O)c2ccc(C(=O)N3CCCCCC3)cc2)cc1,7,-2,-3,40,16
N#Cc1c(N)c(C#N)c(-c2ccc3c(c2)OCO3)c2c1CCCC2,11,9,2,15,3
CCOC(=O)C1CCN(CCC(=O)Nc2ccc(Br)cc2)CC1,-16,-15,4,10,-11
COc1ccc(S(=O)(=O)N2CCN(C(=O)CCSc3ccccc3)CC2)cc1,4,/,/,6,0
C=CCOc1cccc(/C=C2\C(=O)N(Cc3ccc(C)cc3)C(C)=C2C(=O)OC)c1,-18,2,85*,13,12
O=C(CCl)N1c2ccccc2SCC1c1ccccc1 (stereo not given),-4,82*,-7,15,-11
COc1ccccc1NC(=O)CCSc1nc(C)cs1,4,-7,-2,13,0
O=C(CN(Cc1ccc(Cl)cc1)C(=O)CNS(=O)(=O)c1ccc(F)cc1)NCC1CCCO1 (stereo not given),-31,-4,3,2,3
O=C(COC(=O)C1=COCCO1)Nc1ccc(Br)cc1Br,19,/,5,-5,-5
Cc1cccc(-n2nc(C(=O)c3ccco3)cc(-c3nc4ccccc4[nH]3)c2=N)c1,4,97*,19,-5,30
CCC(=O)Nc1ccc2c(c1)nc1n2CCN(CCOC)C1,15,-7,-11,5,0
O=C(NC1CCCCC1)C(c1ccccc1)N(C(=O)c1csnn1)C1CCCC1 (stereo not given),21,-4,-2,7,-3
SMILES,PfHsp90 yeast 2,Calb FLC,CSC inhib,Shn3 inh set2,Beta cell apopt
CCN(CC)S(=O)(=O)c1cccc(C(=O)N/N=C/c2cccc(O)c2O)c1,7,-2,98*,90*,42
Cc1ccc(-c2cc3c(N=O)c4ccccc4c-3n[nH]2)cc1,-31,17,87*,64,49
COc1ccccc1[C@]1(C)ON(c2ccccc2C(F)(F)F)C1=O,-23,/,48,-5,-12
Nc1nc(N)nc(-c2cc(O)ccc2O)n1,-2,/,-8,-25,-13
CCCC(=O)OCCNc1cc(SCc2ccco2)c2nonc2c1[N+](=O)[O-],-15,-32,7,15,-7
Fc1ccccc1NC(=S)Nc1ccc(CN2CCOCC2)cc1,-6,1,-22,11,-5
Fc1ccc(NC(=S)Nc2cc(-c3ccccc3)[nH]n2)cc1Cl,-27,11,88*,-75,1
CCCCCCCCCCn1ccc(=N)cc1,-9,108*,36,75,116*
S=C1NC2(CCCCC2)NN1c1ccccc1,-5,78*,-9,0,-2
Oc1cccc(/C=N/N(Cc2ccccc2)c2ccccc2)c1,/,-4,87*,71,-1
COc1ccc(NC(=O)CCCOc2ccc(C)cc2)cc1S(=O)(=O)N1CCCCC1,/,/,/,35,/
Cc1nc(N2CCN(C(=O)c3ccco3)CC2)nc2c1C(=O)CCC2,7,-7,-13,-31,0
Cc1ccc(NC(=O)N[C@H](C(=O)O)C(C)C)c(C)c1,-9,-2,-4,-5,-7
CC(C)CN(C(=O)COC(=O)CNC(=O)c1ccccc1F)C1CCS(=O)(=O)C1 (stereo not given),10,107*,/,-4,-2
Cc1ccc(S(=O)(=O)Nc2ccc(NC(=O)Nc3cccc(C(F)(F)F)c3)cc2)cc1,21,-20,96*,75,96*
N#Cc1ccc(N/N=C/c2cn(-c3ccccc3)nc2-c2ccccc2)c([N+](=O)[O-])c1,-15,-32,56,8,87*
O=C(NCCCSc1ccccc1)c1cc(Br)ccc1O,94*,-3,80*,-4,-10
Cc1ccc(S(=O)(=O)Nc2ccc3c(c2)CC(=O)N([C@H](C)CO)C[C@@H](C)[C@H](CN(C)Cc2ccc(-c4ccccc4)cc2)O3)cc1,-18,/,109*,13,-9
Cc1ccc(-c2c[n+](Cc3ccc(Cl)c(Cl)c3)c3n2CCC3)cc1,1,-8,33,57,89*
O=C([C@H]1O[C@@H](n2ccc(=O)[nH]c2=O)[C@H](O)[C@@H]1O)N1CCSC1,/,/,/,-12,/
CCN1C/C(=C\c2cccc([N+](=O)[O-])c2)C(=O)/C(=C/c2cccc([N+](=O)[O-])c2)C1,95*,/,/,95*,/
CC1CN(C(=S)Nc2cccc([N+](=O)[O-])c2)CC(C)O1 (stereo not given),-23,121*,12,22,-2
COc1ccc(C)cc1NC(=O)CN1C(=O)COc2ccc(S(=O)(=O)N3CCC(C)CC3)cc21,17,-5,17,22,2
CC1(c2ccccc2Br)NC(=O)N(CC(=O)NC2CCCCC2)C1=O (stereo not given),0,/,/,-3,0
Cc1ccsc1/C=C/c1ccc2cccc(O)c2n1,-14,29,92*,-31,22
SMILES,PfHsp90 yeast 2,Calb FLC,CSC inhib,Shn3 inh set2,Beta cell apopt
Fc1cccc(F)c1-n1c(CN2CCCC2)csc1=S,0,1,-9,5,-13
O=[N+]([O-])c1cnc(Sc2ccncn2)s1,103*,2,107*,28,109*
COc1ccccc1CN(C)C(=O)c1ccc(S(=O)(=O)Nc2c(C)n(C)n(-c3ccccc3)c2=O)cc1,11,/,-9,-6,-8
Cc1noc(C)c1CSc1nc2ccccc2nc1NS(=O)(=O)c1ccc(Cl)cc1,2,3,82*,30,/
COc1ccc(C)cc1N(CC(=O)NCCN1CCOCC1)S(=O)(=O)c1ccccc1,-9,-5,-8,-12,/
COc1ccc(C(=O)Nc2nc3ccccc3s2)c(OC)c1,58,-3,68,93*,45
